biological target: SCGB3A1; experiment: pooled miR-30 sensor sort-seq; sequence = guide strand; conditions: shRNA

Point of comparison: CAGCTCAGCCACACACTTCTGG, sensor-assay potency score (higher = more potent) -1.81. Against it:
- TTCACGGGGATGCCCAGGCTGC — lower, -1.89
- CTCAGCAGGAGCTTCAGCGGGT — higher, -1.59
- TCCAGCGCAGCGACAGGCTGGG — higher, -1.47
- TAAGAAAGCAGCAGCGGAGCTG — higher, -0.766
- AAGAAAGCAGCAGCGGAGCTGC — higher, -0.859
- TCAGCCACACACTTCTGGGAGC — higher, -1.19
- AAAGCAGCAGCGGAGCTGCAGG — higher, -1.3
- TCTATGAGGTGGTTCACGGGGA — higher, -0.221
- ACTAAGAAAGCAGCAGCGGAGC — higher, -1.78
- AGCTCAGCCACACACTTCTGGG — higher, -1.63
- TATGAGGTGGTTCACGGGGATG — lower, -2.01

biological target: SCN10A; experiment: as above; conditions: shRNA

Point of comparison: TTCAGCACCATAAATGTCCGGT, sensor-assay potency score (higher = more potent) 0.128. Against it:
- TTGAGCTTCACCCACATGGGGC — lower, -0.622
- TATGATACTGACAACACTCATT — lower, -0.905
- TTAGACAAAATCCTCTTGCCAG — lower, -0.449
- TATTCCAGAATCTTCGCTGTGA — higher, 0.727
- TAGTGCTGCTAGCACCTCCTGC — lower, -0.978
- TTAACCAAAATAGTGACCGTAA — lower, 0.123
- TTGACTTTCACATTGACCCAGA — higher, 0.154
- TTGGTCATCAGTCTCCACCATC — lower, -1.09
- TTGTCCTGCATCGAATGCCGAG — lower, -1.18
- TAATGCTCTAAGAACTCTGAAT — lower, -0.877
- TTGCTTCTCTATCTCCACCAGT — lower, -0.403

biological target: SCN2B; experiment: as above; conditions: shRNA

Point of comparison: TAAACTGGAAATAACTGTGAAG, sensor-assay potency score (higher = more potent) -0.894. Against it:
- ATTGTCTGTCTGCTTAACCTGA — lower, -0.931
- TATATCTATACCTAGAGAGAGA — lower, -1.18
- TTTTTTTCTCCTCACACACTTG — lower, -1.04
- TTGTCTGTCTGCTTAACCTGAC — higher, -0.0966
- TATAGCACACACAACCAAGAAA — lower, -1.12
- TTGCACTCCTGGTAAGTCCAGT — higher, 0.119
- TTGCAAAAGAAACTCAGTCTGC — higher, -0.173
- TTGATTGGCAGTTAGGTACTGA — higher, 0.514
- TTCCCTGAGAACTCCACGCGGT — higher, -0.473
- TTGTGGTTCACTGTGTAGCAGG — higher, -0.841
- TTAATTAGGAGGAAGAGACAGA — higher, -0.125

biological target: SCN4A; experiment: as above; conditions: shRNA

Point of comparison: TTGACCTTGACATTGAGCCAGC, sensor-assay potency score (higher = more potent) -0.555. Against it:
- TTGATGAGCATGTTCAGCGTTG — higher, -0.377
- TGCAGTAGTAGAACTTGCCGGC — higher, 0.0253

Reference: the OligoGym collection
